# Screening results from PubChem BioAssay.
# SW480 rereplic: DNA re-replication induction in SW480 cells; SW480 DNA re-replication, Hoechst DNA content imaging, 48 h; Potency, µM (series often up to 46.1 µM), for inactives: at the highest dose re-replication activation, actives largely listed as activators; 1.8% of 340,000 active; further: % of control where 0% means no effect; nearly all actives have a fitted effect of over 55% in size
#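 First, 250 cells per well were seeded. Next, compound or vehicle (23 nL) was pinned in, plates sat 48 hr at 37 C. Finally Hoechst was added for 40 min before fluorescence scanning.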
# KB-3-1 tox: KB-3-1 parental cell cytotoxicity | KB-3-1 viability, CellTiter-Glo ATP luminescence, 72 h | Potency, µM (series often up to 46.1 µM), hits mostly cytotoxic | 1.4% of 400,000 active; further: on the % scale 0 is the no-effect control and ±100 the full control effect; nearly all actives have a fitted effect of over 60% in size
#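 Viability of parental KB-3-1 cells, measured by CellTiter-Glo luminescence, followed a 72 h incubation at 37 °C with pinned compounds in phenol-red-free DMEM containing 10% FBS.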
# KB-V1 MDR tox: kills drug-selected multidrug resistant KB-V1 cells. KB-V1 MDR cells viability, CellTiter-Glo, 72 h. Potency, µM (doses to about 46.1 µM), most hits filed as cytotoxic. 3.4% of 400,000 active. AID 1347076; further: on the % scale 0 is the no-effect control and ±100 the full control effect; nearly all actives have a fitted effect of over 60% in size
#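 KB-V1 cells (P-gp-expressing MDR subline of KB-3-1) in phenol-red-free DMEM with 10% FBS were exposed to library compounds over a concentration series for 72 h at 37 degrees C. Viability read by CellTiter-Glo luminescence; concentration-effect curves fitted after normalization.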
# MCF10A rerep: induces DNA re-replication in MCF 10a normal breast cells | MCF 10A DNA re-replication, Hoechst nuclear intensity, 48 h | Potency, µM (series often up to 46.1 µM), for inactives: at the highest dose activity, positive = re-replication, usual class: activators | 2.9% of 350,000 active; further: % of control where 0% means no effect; nearly all actives have a fitted effect of over 50% in size
# ELG1 repair inh: inhibitors of ELG1-dependent DNA repair in HEK293T cells; AID 504467; HEK293T ELG1-luciferase reporter, luminescence, 16 h; DNA damage induced by 5-fluorouridine; 2.3% of 330,000 active; Potency, µM (titrated, usually from 46.1 µM), for the others: at the highest dose activity change, negative = inhibition, hits mostly inhibitors; further: on the % scale 0 is the no-effect control and ±100 the full control effect; nearly all actives have a fitted effect of over 55% in size
#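 Overnight (16 hr) co-exposure of 2,000 cells/well to 5-fluorouridine and compound at 37 °C preceded detection. Luciferase was quantified via ONE-Glo luminescence; loss of signal denotes inhibition.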
# * hit, by the source's call; i = inactive; ? = inconclusive; nt = no result given. Rows were chosen to be rich in hits. Some 8.1% of all compounds tested hit in one or more screens of this group. The call rests on the fitted dose curve; in most records, active means well fitted curve in the direction sought with a large enough effect; inconclusive means small, poorly fitted or top-dose-only effect, or another doubt; inactive means no such curve, though single readings can be large; an effect the other way counts as inactive or inconclusive. Potency means the concentration at half of the fitted maximal effect.
SMILES,SW480 rereplic,KB-3-1 tox,KB-V1 MDR tox,MCF10A rerep,ELG1 repair inh
O=C1OCC2=C1C(c1ccc(F)cc1)Sc1ccccc1N2 (stereo not drawn),-6%,i,?,15%,3%
COc1ccc(CN2CCN(CC3CC3)CC2CCO)cc1C (stereo not drawn),6%,i,i,-1%,5%
COc1ccccc1-n1c(SCC(=O)N2CCOCC2)nc2ccccc2c1=O,2%,i,i,-4%,11%
Cc1ccc(C)c(N(C(=O)c2csnn2)C(C(=O)NC2CCCC2)c2ccncc2)c1 (stereo not drawn),0%,i,i,-3%,7%
COc1cc(-c2cc(NC(C)=O)c3ncc(-c4ccc(F)cc4)n3c2)cc(OC)c1OC,nt,i,16µM*,nt,nt
CCOc1ccccc1OCC(=O)Nc1ccc2[nH]c(=O)[nH]c2c1,3%,8.2µM*,16µM*,1%,3%
O=C(O)c1ccc2c(c1)C(=O)N(c1ccc(C(=O)OCC(=O)c3ccccc3)cc1)C2=O,-138%,i,i,-3%,nt
O=C(/C=C/c1cn(CC(O)CN2CCCCCC2)c2ccccc12)c1ccccc1 (stereo not drawn),nt,?,i,nt,nt
CCc1nc2sc3c(c2c(=O)n1N)CC(C)(C)OC3,-9%,i,i,2%,-5%
COc1ccc(NCc2nnc(SCC(=O)N3CCCc4ccccc43)o2)cc1,-18%,i,i,-1%,-19%
O=C(N/N=C/c1ccc([N+](=O)[O-])s1)c1ccccc1Br,10µM*,i,?,3%,-28%
COc1ccc(-n2nnnc2/C=C/Nc2cc(C(F)(F)F)ccc2OC)cc1,3%,i,i,13%,-5%
CN(C)CCn1cnc2c(c1=N)C(c1ccccc1)c1ccc3ccccc3c1O2 (stereo not drawn),-2%,?,?,?,?
Nc1ccc(N2CCN(c3cccc(Cl)c3)CC2)cc1,17%,?,21µM*,15%,?
O=C(/C=C/c1ccc([N+](=O)[O-])s1)N1CCCC1,12µM*,?,?,-1%,15µM*
COc1ccc(/C=N/n2cc(-c3ccccc3)nc2N)cc1,?,3.7µM*,7.3µM*,23µM*,11%
CC(=O)NC(CC(C)C)C(=O)NC(Cc1ccccc1)C(N)=O (stereo not drawn),-5%,i,i,-5%,?
CCOC(=O)c1c(NC(=O)COC(=O)C2CCC2)sc(C(=O)N(C)C)c1C,2%,i,i,1%,-17%
O=S(=O)(Nc1ccc(-c2nc3cccnc3s2)cc1)c1ccccc1F,23µM*,i,i,?,?
Cc1ccc(Oc2c(C(N)=O)cc([N+](=O)[O-])cc2[N+](=O)[O-])cc1,?,21µM*,i,?,?
CC(NC(=O)Nc1ccccc1F)C(C)(C)C (stereo not drawn),3%,i,?,11%,-7%
N#Cc1ccc(CN(Nc2ccccc2)c2ccccc2)cc1,nt,i,?,nt,nt
COC(=O)/C=C1\SC(=Nc2ccc(OC)cc2)NC1=O,-10%,i,i,3.7µM*,5%
CCOC(=O)C1CCN(Cc2ccc3ccccc3c2)CC1,4%,i,i,16%,-5%
O=C(COC(=O)/C=C/c1ccccc1)NCc1cccs1,6%,i,i,8%,?
SMILES,SW480 rereplic,KB-3-1 tox,KB-V1 MDR tox,MCF10A rerep,ELG1 repair inh
CCOC(=O)c1[nH]c(C)c(C(=O)Nc2cc(Cl)ccc2C)c1C,0.82µM*,?,0.46µM*,?,?
CN(CC(=O)Nc1ccc(F)cc1)C(=O)COC(=O)c1cc([N+](=O)[O-])ccc1N1CCOCC1,?,i,i,-2%,4%
Cc1ccc2c(c1)N(C(=O)c1ccco1)C(C)(C)c1ssc(=S)c1-2,-4%,i,9.2µM*,-6%,-24%
c1csc(-c2nn3c(Cn4nnc5ccccc54)nnc3s2)c1,-6%,?,15µM*,-2%,14%
O=C(NCC1CCCCC1)c1cc2ccccc2cc1O,?,?,i,18µM*,?
CC(C)C(=O)NC(C)C(c1cccs1)N1CCN(c2ccccc2)CC1 (stereo not drawn),-5%,i,13µM*,10%,-27%
O=C(Nc1ccn(Cc2c(F)c(F)cc(F)c2F)n1)c1ccc(COc2cc(Cl)ccc2Cl)o1,3%,i,i,10%,?
Cc1cc(C(=O)CSc2nc3ccc(Cl)cc3[nH]2)c(C)n1Cc1ccco1,-6%,i,21µM*,?,nt
Cc1ccc(C(=O)CN(Cc2ccccc2)C2=NCCS2)cc1,12%,i,16µM*,5%,7%
COC(=O)c1ccc(-n2c(/C=C\c3cccc(Br)c3)nc3ccccc3c2=O)cc1,nt,13µM*,?,nt,nt
CCOc1cc(C)nc(NCc2ccccc2)n1,?,i,i,12µM*,20%
O=S(=O)(NC1CC1)c1ccc(S(=O)(=O)N2CCCC(c3nc(-c4cccnc4)no3)C2)cc1 (stereo not drawn),5%,i,8.2µM*,19%,?
Cc1ccc(NC(=O)/C=C/c2ccc3c(c2)OCO3)nc1,nt,7.3µM*,i,?,?
O=C1C2CC=CCC2C(=O)N1c1n[nH]c(Cc2ccccc2)n1 (stereo not drawn),2%,i,i,7.3µM*,1%
O=C1c2ccccc2S(=O)(=O)c2cc(C(=O)N3CCN(c4ncccn4)CC3)ccc21,-6%,i,i,-4%,nt
Cc1ccccc1N1CCN(CC(=O)Nc2ccccc2C(=O)NC2CC2)CC1,-3%,i,i,5%,21µM*
CCOC(=O)N1CCc2c(sc3c2C(=O)NC(c2cc(OC)c(O)c(OC)c2)N3)C1 (stereo not drawn),nt,i,i,nt,nt
O=S(=O)(c1ccc(Oc2ccc(Br)cc2F)nc1)N1CCCCC1,?,?,23µM*,20%,?
CN(C)S(=O)(=O)c1cccc(NC(=O)c2cc(-c3cccs3)nn2-c2cccc(Cl)c2)c1,-18%,9.2µM*,2.3µM*,-9%,12µM*
CCOCCOC(=O)C1=C(C)Nc2ccc(C)cc2S1,0%,i,13µM*,-2%,?
O=C(CSc1nnnn1-c1ccccc1)NCc1cccs1,-2%,i,?,4%,2%
COc1ccc(-c2ccnc3nc(Sc4ncc(C(F)(F)F)cc4Cl)nn23)cc1,6%,i,15µM*,-2%,-3%
CCOC(=O)c1ccc(NC(=O)c2cc(C)nc3ccccc23)cc1,-1%,i,i,?,10%
C=CCn1c(SCC(=O)Nc2cccc(S(N)(=O)=O)c2)nc2sc(C)c(C)c2c1=O,-5%,i,23µM*,15%,?
